Results reported in PubChem BioAssay AID1159580 (chemical genetic matrix, 2015).
Out of some 5,500 compounds screened, about 2,000 (36%) were called active. Another 18% or so got no clear call; they are omitted. No stated cut-off is given here; in the data, active means normalized growth mostly below about 0.91 (no sharp cut-off); inconclusive means no clear call, values can overlap the other calls; inactive means mostly above about 0.92. The list shows a part of the results.

Assay: chemical genetic growth profiling, strain panel (AID 1159580);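 further: tested at 20 µM; growth read once vehicle control cultures reached saturation at 30 °C; 1 = growth at the plate median or of vehicle wells; lower values mean less growth of the strain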
Conditions: growth OD

Measured: normalized growth

N#Cc1ccc2c(c1)N(CCCN1CCC(O)CC1)c1ccccc1S2
inactive: S. cerevisiae deletion strains, locus YJR075W, strain HOC1, hits give low values 1.03 | S. cerevisiae deletion strains, locus YKL009W, strain mrt4, hits give low values 1.01 | S. cerevisiae deletion strains, locus YKL068W, hits give low values 1.01 | S. cerevisiae deletion strains, locus YKL085W, strain MDH1 (second series), hits give low values 1.04 | S. cerevisiae deletion strains, locus YKL085W, strain MDH1, hits give low values 1.04 | S. cerevisiae deletion strains, locus YKL160W, strain elf1, hits give low values 0.998 | S. cerevisiae deletion strains, locus YKL190W, strain CNB1, hits give low values 1.01 | S. cerevisiae deletion strains, locus YKR001C, strain vps1, hits give low values 1.02 | S. cerevisiae deletion strains, locus YKR026C, strain gcn3, hits give low values 0.995 | S. cerevisiae deletion strains, locus YKR091W, strain srl3, hits give low values 0.995 | S. cerevisiae deletion strains, locus YLL001W, strain dnm1, hits give low values 0.996 | S. cerevisiae deletion strains, locus YLL026W, hits give low values 0.987 | S. cerevisiae deletion strains, locus YLL041C, strain sdh2, hits give low values 0.996 | S. cerevisiae deletion strains, locus YLR027C, strain aat2, hits give low values 0.992 | S. cerevisiae deletion strains, locus YLR039C, strain RIC1, hits give low values 1.08 | S. cerevisiae deletion strains, locus YLR058C, strain SHM2, hits give low values 1.01 | S. cerevisiae deletion strains, locus YLR102C, strain apc9, hits give low values 1.02 | S. cerevisiae deletion strains, locus YLR113W, strain HOG1, hits give low values 1.05 | S. cerevisiae deletion strains, locus YLR221C, strain rsa3, hits give low values 0.995 | S. cerevisiae deletion strains, locus YLR258W, strain gsy2, hits give low values 0.977 | S. cerevisiae deletion strains, locus YLR262C, strain YPT6 (second series), hits give low values 1.02 | S. cerevisiae deletion strains, locus YLR262C, strain YPT6, hits give low values 1.07 | S. cerevisiae deletion strains, locus YLR268W, strain sec22, hits give low values 1.01 | S. cerevisiae deletion strains, locus YLR320W, strain mms22, hits give low values 0.959 | S. cerevisiae deletion strains, locus YLR330W, strain CHS5, hits give low values 1 | S. cerevisiae deletion strains, locus YLR342W, strain FKS1 (second series), hits give low values 0.989 | S. cerevisiae deletion strains, locus YLR342W, strain FKS1, hits give low values 0.992 | S. cerevisiae deletion strains, locus YLR357W, strain rsc2, hits give low values 0.969 | S. cerevisiae deletion strains, locus YLR370C, strain arc18, hits give low values 0.994 | S. cerevisiae deletion strains, locus YLR371W, strain rom2, hits give low values 1.02 | S. cerevisiae deletion strains, locus YLR384C, strain iki3, hits give low values 0.986 | S. cerevisiae deletion strains, locus YLR418C, strain cdc73, hits give low values 1 | S. cerevisiae deletion strains, locus YML016C, strain PPZ1, hits give low values 1.01 | S. cerevisiae deletion strains, locus YML032C, strain rad52, hits give low values 1.01 | S. cerevisiae deletion strains, locus YML120C, strain ndi1, hits give low values 0.994 | S. cerevisiae deletion strains, locus YML124C, strain tub3, hits give low values 1.02 | S. cerevisiae deletion strains, locus YMR058W, strain fet3, hits give low values 0.999 | S. cerevisiae deletion strains, locus YMR078C, strain ctf18, hits give low values 1.02 | S. cerevisiae deletion strains, locus YMR125W, strain sto1, hits give low values 0.966 | S. cerevisiae deletion strains, locus YMR129W, hits give low values 0.997 | S. cerevisiae deletion strains, locus YMR205C, strain PFK2, hits give low values 0.935 | S. cerevisiae deletion strains, locus YMR223W, strain ubp8, hits give low values 1.01 | S. cerevisiae deletion strains, locus YMR231W, strain pep5, hits give low values 1 | S. cerevisiae deletion strains, locus YMR263W, strain SAP30, hits give low values 1.02 | S. cerevisiae deletion strains, locus YMR307W, strain GAS1, hits give low values 1.04 | S. cerevisiae deletion strains, locus YNL067W, strain RPL9B, hits give low values 1.01 | S. cerevisiae deletion strains, locus YNL071W, strain lat1, hits give low values 0.96 | S. cerevisiae deletion strains, locus YNL128W, strain TEP1, hits give low values 1.01 | S. cerevisiae deletion strains, locus YNL153C, strain GIM3, hits give low values 1 | S. cerevisiae deletion strains, locus YNL183C, strain NPR1, hits give low values 0.983 | S. cerevisiae deletion strains, locus YNL209W, strain ssb2, hits give low values 0.993 | S. cerevisiae deletion strains, locus YNL233W, strain BNI4, hits give low values 0.998 | S. cerevisiae deletion strains, locus YNL248C, strain rpa49, hits give low values 0.997 | S. cerevisiae deletion strains, locus YNL250W, strain rad50, hits give low values 1.04 | S. cerevisiae deletion strains, locus YNL271C, strain bni1, hits give low values 1.03 | S. cerevisiae deletion strains, locus YNL298W, strain CLA4, hits give low values 1.02 | S. cerevisiae deletion strains, locus YNL307C, strain MCK1, hits give low values 1 | S. cerevisiae deletion strains, locus YNL322C, strain KRE1 (second series), hits give low values 0.995 | S. cerevisiae deletion strains, locus YNL322C, strain KRE1, hits give low values 1.01 | S. cerevisiae deletion strains, locus YNR049C, strain mso1, hits give low values 0.991 | S. cerevisiae deletion strains, locus YNR052C, strain pop2, hits give low values 1.02 | S. cerevisiae deletion strains, locus YOL006C, strain TOP1, hits give low values 1.01 | S. cerevisiae deletion strains, locus YOL012C, strain htz1 0.994 | S. cerevisiae deletion strains, locus YOL147C, strain pex11, hits give low values 1.02 | S. cerevisiae deletion strains, locus YOR001W, strain rrp6, hits give low values 0.981 | S. cerevisiae deletion strains, locus YOR061W, strain CKA2, hits give low values 1.01 | S. cerevisiae deletion strains, locus YOR069W, strain VPS5, hits give low values 1.01 | S. cerevisiae deletion strains, locus YOR070C, strain gyp1, hits give low values 1.04 | S. cerevisiae deletion strains, locus YOR080W, strain dia2, hits give low values 0.987 | S. cerevisiae deletion strains, locus YOR083W, strain WHI5, hits give low values 1 | S. cerevisiae deletion strains, locus YOR106W, strain vam3, hits give low values 1 | S. cerevisiae deletion strains, locus YOR136W, strain idh2, hits give low values 1.03 | S. cerevisiae deletion strains, locus YOR144C, strain elg1, hits give low values 1.02 | S. cerevisiae deletion strains, locus YOR184W, strain ser1, hits give low values 1.03 | S. cerevisiae deletion strains, locus YOR231W, strain MKK1, hits give low values 1.08 | S. cerevisiae deletion strains, locus YOR265W, strain rbl2, hits give low values 0.98 | S. cerevisiae deletion strains, locus YOR270C, strain vph1, hits give low values 1.02 | S. cerevisiae deletion strains, locus YOR290C, strain snf2, hits give low values 0.973 | S. cerevisiae deletion strains, locus YOR316C, strain cot1, hits give low values 1.01 | S. cerevisiae deletion strains, locus YPL051W, strain arl3, hits give low values 1 | S. cerevisiae deletion strains, locus YPL055C, strain LGE1, hits give low values 1.02 | S. cerevisiae deletion strains, locus YPL078C, strain atp4, hits give low values 1 | S. cerevisiae deletion strains, locus YPL106C, strain sse1, hits give low values 0.963 | S. cerevisiae deletion strains, locus YPL240C, strain hsp82, hits give low values 1.01 | S. cerevisiae deletion strains, locus YPL241C, strain CIN2, hits give low values 1 | S. cerevisiae deletion strains, locus YPL256C, strain CLN2, hits give low values 1.07 | S. cerevisiae deletion strains, locus YPR119W, strain clb2, hits give low values 1.02 | S. cerevisiae deletion strains, locus YPR141C, strain kar3, hits give low values 1.02 | S. cerevisiae deletion strains, locus YPR163C, strain tif3, hits give low values 1.03 | S. cerevisiae deletion strains, locus YPR167C, strain met16, hits give low values 1.02 | S. cerevisiae deletion strains, strain wtn01, hits give low values 1.01 | S. cerevisiae strains, strain wild type, hits give low values 1.01
